Screening data deposited in PubChem BioAssay by National Center for Advancing Translational Sciences (NCATS).
In the library only some 19% were active in any assay of this set; here they are far more common.
HT1080 IDH1KD tx = kills HT-1080 cells with IDH1 knockdown. HT-1080 IDH1 knockdown viability, ATP luminescence, 48 h. Potency, µM (series often up to 46.1 µM), for the others: at the top dose activity, negative = toxicity, most hits filed as cytotoxic. 360,000 tested, 2% active. AID 686971;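 further: potency means the concentration at half of the fitted maximal effect; 0% = DMSO wells and -100% = cell-free medium wells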
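Luminescent ATP read-out (CellTiter-Glo, 10 min at room temperature) after 48 h compound exposure at 37 °C gave viability of IDH1-knockdown HT-1080 cells. Activity was normalised to DMSO and cell-free wells, then fitted as concentration-response curves.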
IL-1B inflam inh = inhibitors of inflammasome signaling (IL-1 beta secretion); THP-1 LPS/ATP IL-1B secretion, AlphaLISA, 16 h; hits give low values; 360,000 tested, 4.7% active; activity change, % at 57.5 µM; in the data active means activity change below about -50%; inconclusive means mostly about -30% to -49%
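Secreted IL-1B measured by AlphaLISA bead assay after 16 h compound exposure of THP-1 cells; compounds (final up to 57.5 uM) added 1 h before LPS (250 ng/mL) and ATP (1.25 mM) stimulation; lower signal means less secretion.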
HT1080-NT tox = kills 2HG-producing HT-1080-NT fibrosarcoma cells; Potency, µM (top dose mostly 46.1 µM), for inactives: at the top dose activity, negative = less viability, hits mostly cytotoxic; 360,000 tested, 1.6% active; AID 686970; HT-1080-NT fibrosarcoma viability, CellTiter-Glo ATP luminescence, 48 h;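 further: NT is the 2HG producing partner of a matched IDH1 knockdown line; potency means the concentration at half of the fitted maximal effect; 0% = DMSO-treated cells and -100% = media-only wells without cells; nearly all actives have a fitted effect of over 55% in size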
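Luminescent CellTiter-Glo readout after 48 hours of compound exposure at 37 degrees C defined viability of HT-1080-NT cells. Activity was normalized to DMSO wells and cell-free media wells; concentration-response curves were fitted and assigned curve classes.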
DT40 TDP1 CPT = DT40-hTDP1 cell growth loss with CPT; chicken DT40 Tdp1-/-;hTDP1 cells + 20 nM CPT, ATP luminescence, 48 h; Potency, µM (highest dose often 46.2 µM), inactives show at the top dose activity change, negative = growth inhibition, actives largely listed as inhibitors; 420,000 tested, 12% active; further: potency means the concentration at half of the fitted maximal effect; nearly all actives have a fitted effect of over 55% in size
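Cell growth measured by CellTiter-Glo luminescence after a minimum 48 h, 37 C compound exposure with 20 nM CPT in Tdp1-knockout DT40 cells stably expressing hTDP1, seeded 400/well; qHTS titration format.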
ELG1 DNA repair = ELG1-dependent DNA repair inhibition | HEK293T ELG1-luciferase reporter, luminescence, 16 h; DNA damage induced by 5-fluorouridine | Potency, µM (highest dose often 46.1 µM), for inactives: top-dose activity change, negative = inhibition, hits mostly inhibitors | 330,000 tested, 2.3% active; further: potency means the concentration at half of the fitted maximal effect; nearly all actives have a fitted effect of over 55% in size
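Step one: seed 2,000 cells per well. Step two: pin-transfer compound or DMSO alongside 5-fluorouridine. Step three: incubate 16 hr, 37 °C, 5% CO2. Step four: add ONE-Glo, wait 30 min, read luminescence.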
TDP1 cell noCPT = qHTS for Inhibitors of human tyrosyl-DNA phosphodiesterase 1 (TDP1): qHTS in cells in absence of CPT. DT40 Tdp1-/- hTDP1 cells, no CPT, ATP luminescence, 48 h. Potency, µM (doses to about 46.2 µM), inactives show at the highest dose activity change, negative = growth inhibition, hits mostly inhibitors. 420,000 tested, 15% active. AID 686978, 2013; further: potency means the concentration at half of the fitted maximal effect; nearly all actives have a fitted effect of over 55% in size
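Compound effects on proliferation are scored in DT40 Tdp1-/-;hTDP1 cells in the absence of CPT. ATP levels (CellTiter-Glo luminescence) are recorded after a ≥48 hr, 37 °C incubation.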
* hit, by the source's call; i = inactive; ? = inconclusive; nt = not tested or not shown; [ ] = dose if it differs, or a comment. Unless noted, the call rests on the fitted dose curve; in most records, active means well fitted curve in the direction sought with a large enough effect; inconclusive means small, poorly fitted or top-dose-only effect, or another doubt; inactive means no such curve, though single readings can be large; an effect the other way counts as inactive or inconclusive. Unless noted, on the % scale 0 is the no-effect control and ±100 the full control effect.

SMILES	HT1080 IDH1KD tx	IL-1B inflam inh	HT1080-NT tox	DT40 TDP1 CPT	ELG1 DNA repair	TDP1 cell noCPT
O=C(NCc1cnc2ccccn12)C1CCC(=O)N(Cc2cccc(F)c2)C1 (stereo not given)	-4%	i	0%	-30%	26%	1%
COc1ccc(Cn2c(SCc3ccc(C(=O)NC4CCCCC4)cc3)nc3ccncc32)cc1	nt	nt	nt	?	nt	16µM*
Cc1ccc(/C=C2\S/C(=N/S(=O)(=O)c3cccs3)NC2=O)cc1	0%	22	22%	2%	-1%	11%
Cc1ccccc1C(=O)N1CCN(c2ccc(NC(=O)c3cccc(OC(C)C)c3)cc2)CC1	11%	-1	0%	3.7µM*	16µM*	3.3µM*
O=C(Cc1cccc(C(F)(F)F)c1)NCC(=O)Nc1cc(Cl)ccc1Cl	?	-19	-23%	?	-2%	?
COCCc1nn2c(=O)cc(COC(=O)COc3ccccc3C)nc2s1	nt	nt	nt	0%	nt	-16%
CC(C)Cn1c(=O)c2sccc2n2c(CCCC(=O)NCc3ccccc3Cl)nnc12	nt	nt	nt	-11%	nt	-19%
CC(=O)N1c2ccc(S(=O)(=O)N3CCCC3C(=O)Nc3ccc(C)cc3)cc2CC1C (stereo not given)	-5%	48	0%	?	-13%	?
Cc1cc(C(=O)CCl)c(C)n1-c1cccc([N+](=O)[O-])c1	?	-100*	?	1.5µM*	4%	2.3µM*
COc1cc2ccc(=O)oc2c(OC)c1OC	nt	nt	nt	-5%	nt	-12%
COc1ccc(C)cc1NC(=O)Nc1cccc(OCc2cc(=O)n3ccc(C)cc3n2)c1	nt	nt	nt	9.2µM*	nt	9.2µM*
COc1ccccc1Cn1cc(C(=O)c2ccc(C)cc2)c(=O)c2cc(C)ccc21	nt	nt	nt	5.2µM*	nt	7.3µM*
CCN1CCN(c2ncnc3c2cnn3-c2ccc(C)c(Cl)c2)CC1	nt	nt	nt	-18%	nt	-21%
Cc1ccc(-n2nc3c(N4CCCC(C(=O)NCCc5ccccc5)C4)nnc(C)c3c2C)cc1 (stereo not given)	nt	nt	nt	16µM*	nt	16µM*
Cc1ccc(CCNS(=O)(=O)c2ccc3c(c2)CCN3C(=O)CCC(=O)O)cc1	nt	nt	nt	4%	nt	3%
CCc1cc(-c2n[nH]c(C)c2-c2nc3ccccc3n2C)c(O)c(CN2CCN(C)CC2)c1O	?	-12	?	-18%	?	-10%
COc1ccc(CN2C[C@H]3CON(C)[C@H]3C[C@H]2c2ccc(-c3ccccc3)cc2)cc1	-18%	-2	-16%	?	nt	?
CCN1CCN(Cc2cccc(Oc3ccc(Cl)cc3)c2)CC1	?	-27	?	?	-10%	16µM*
COc1ccc(S(=O)(=O)Nc2ccc3cn[nH]c3c2)cc1C	-29%	26	-28%	-18%	?	?
Cc1ccc(-n2nc(C(=O)N3CCN(c4ccc(F)cc4)CC3)c(=O)n(C)c2=O)cc1	nt	nt	nt	1%	nt	-22%
CCOC(=O)C1(C)NC(c2ccco2)C2C(=O)N(C)C(=O)C21 (stereo not given)	-3%	-9	2%	8%	?	-5%
C[C@H](CO)N1C[C@H](C)[C@@H](CN(C)S(=O)(=O)c2ccc(C#N)cc2)OCc2cn(nn2)CCCC1=O	12%	12	8%	6%	nt	-3%
CC(C)c1nc2sc3c(NCc4ccccc4)ncnc3c2c2c1COC(C)(C)C2	1%	?	-2%	9.2µM*	?	?
O=C(C[C@@H]1C/C=C\C[C@H](NC(=O)OCC2c3ccccc3-c3ccccc32)C(=O)OC[C@@H]2CCCN2C1=O)NCCO	6%	18	-7%	4.6µM*	23%	10µM*
Cc1[nH]c(SCC(=O)c2c(N)n(C)c(=O)n(C)c2=O)nc1Cc1ccccc1	5%	0	-1%	?	2%	-13%
SMILES	HT1080 IDH1KD tx	IL-1B inflam inh	HT1080-NT tox	DT40 TDP1 CPT	ELG1 DNA repair	TDP1 cell noCPT
CN(C)C(CNC(=O)c1cccc(S(=O)(=O)NCc2ccccc2)c1)c1ccco1 (stereo not given)	8%	-17	-1%	-11%	2%	-24%
COc1ccc(NC(=O)c2oc3ccc(S(=O)(=O)N4CCC5(CC4)OCCO5)cc3c2C)cc1Cl	nt	nt	nt	8.2µM*	nt	9.2µM*
COCC1CCCN(Cc2cn(-c3ccccc3F)nc2-c2cc(C)sc2C)C1 (stereo not given)	1%	0	9%	16µM*	4%	18µM*
CCCNC(=O)c1c(N)n(-c2cc(OC)cc(OC)c2)c2nc3ccccc3nc12	-25%	-55*	-19%	?	18µM*	?
O=C1CC(N2CCC(c3nc4ccccc4[nH]3)CC2)C(=O)N1c1ccccc1F (stereo not given)	0%	-4	17%	26µM*	9%	?
Cc1cc(NC(=O)/C=C/c2ccc(Cl)cc2)no1	-3%	-6	-2%	0%	?	-10%
CCCn1ncc2c(Nc3ccc(C)c(C)c3)ncnc21	-1%	-64*	2%	?	?	?
Cc1ccc(NC(=O)Cn2nnc(C(=O)NCCc3ccccc3)c2N)cc1	nt	nt	nt	-13%	nt	22%
O=c1nc2onnc2c(C=NO)[nH]1	21%	1	15%	-19%	nt	-12%
COc1ccc(N=c2nc(-c3ccc(C)cc3)n(-c3ccccc3)s2)cc1	nt	nt	nt	4µM*	nt	3.5µM*
CC(=O)N1CCN(C(=O)c2cc(-c3cccc4ccccc34)nc3ccccc23)CC1	-7%	-6	-4%	15µM*	?	16µM*
CCOc1ccccc1NC(=O)C(C)Sc1cc(-c2ccccc2)nc(C)n1 (stereo not given)	nt	nt	nt	15µM*	nt	16µM*
CC(O)(c1ccccc1)c1nc(-c2cccc(C(=O)O)c2)cs1 (stereo not given)	?	29	20%	-21%	nt	-11%
CCOC(=O)N1CCC(NC(=O)c2cnn(-c3cccc(C)c3)c2-n2cccc2)CC1	nt	nt	nt	16µM*	nt	18µM*
CCNC(=S)N=Nc1c(O)[nH]c2ccc(C(C)C)cc12	-21%	-15	2%	5.2µM*	?	5.2µM*
Cc1ccccc1NC(=S)NCCc1ccc(S(N)(=O)=O)cc1	18%	9	21%	9%	-2%	-22%
